Several values for one entry are separate records, joined by “and”; a condition that tells them apart may be missing. Equal values may be shown once. Screen size: about 5,500 compounds; about 2,000 (36%) were called active. Another 18% or so got no clear call; they are omitted. No stated cut-off is given here; in the data, active means normalized growth mostly below about 0.91 (no sharp cut-off); inconclusive means no clear call, values can overlap the other calls; inactive means mostly above about 0.92. Some of the results follow.
Assay: chemical genetic growth profiling, strain panel (AID 1159580);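 further: tested at 20 µM; growth read once vehicle control cultures reached saturation at 30 °C; 1 = growth at the plate median or of vehicle wells; lower values mean less growth of the strain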
Details: S. cerevisiae deletion strains, growth OD

Measured: normalized growth

O=C(/C=C/c1ccc(O)cc1)c1ccc(O)cc1O
inactive: locus YAL013W, strain DEP1, active compounds read low 0.996 and 0.982 | locus YAL021C, strain ccr4, active compounds read low 0.981 | locus YAL026C, strain drs2, active compounds read low 1.02 | locus YAL030W, strain snc1, active compounds read low 1.01 | locus YAL040C, strain CLN3, active compounds read low 0.986 | locus YBL061C, strain skt5, active compounds read low 1 | locus YBR009C, strain hhf1, active compounds read low 0.999 | locus YBR021W, strain FUR4, active compounds read low 1.04 | locus YBR023C, strain chs3, active compounds read low 0.997 | locus YBR171W, strain sec66, active compounds read low 1.01 | locus YBR229C, strain ROT2, active compounds read low 0.987 | locus YBR231C, strain swc5, active compounds read low 0.979 | locus YBR279W, strain paf1, active compounds read low 0.99 | locus YCL011C, strain gbp2, active compounds read low 0.995 | locus YCL016C, strain dcc1, active compounds read low 0.991 | locus YCL029C, strain bik1, active compounds read low 0.945 | locus YCL061C, strain MRC1 (second series), active compounds read low 1.01 | locus YCL069W, strain vba3, active compounds read low 1.01 | locus YCR088W, strain abp1, active compounds read low 1.01 | locus YDL005C, strain med2, active compounds read low 1.02 | locus YDL035C, strain GPR1, active compounds read low 0.98 | locus YDL040C, strain nat1, active compounds read low 1 | locus YDL074C, strain BRE1, active compounds read low 0.912 | locus YDL101C, strain DUN1, active compounds read low 1 | locus YDL185W, strain tfp1, active compounds read low 0.919 | locus YDL192W, strain arf1, active compounds read low 0.948 | locus YDR001C, strain nth1, active compounds read low 1 | locus YDR069C, strain doa4, active compounds read low 1 | locus YDR101C, strain arx1, active compounds read low 0.96 | locus YDR137W, strain rgp1, active compounds read low 1.08 | locus YDR150W, strain NUM1, active compounds read low 0.991 and 1.01 | locus YDR159W, strain sac3, active compounds read low 0.99 | locus YDR162C, strain NBP2, active compounds read low 1.02 | locus YDR195W, strain ref2 1.04 | locus YDR297W, strain sur2, active compounds read low 1 | locus YDR318W, strain mcm21, active compounds read low 0.966 | locus YDR334W, strain swr1, active compounds read low 1 | locus YDR335W, strain msn5, active compounds read low 1.02 | locus YDR363W, strain ESC2, active compounds read low 1.01 | locus YDR388W, active compounds read low 0.96 | locus YDR392W, strain spt3, active compounds read low 0.892 | locus YDR502C, strain sam2, active compounds read low 0.963 | locus YEL003W, strain gim4, active compounds read low 1.01 | locus YEL037C, strain rad23, active compounds read low 1.01 | locus YEL061C, strain CIN8 (second series), active compounds read low 1.01 | locus YEL061C, strain CIN8, active compounds read low 0.992 | locus YER002W, strain NOP16, active compounds read low 0.985 | locus YER015W, strain faa2, active compounds read low 1 | locus YER016W, strain bim1, active compounds read low 1.01 | locus YER110C, active compounds read low 0.955 | locus YER111C, strain swi4, active compounds read low 1.02 | locus YER155C, strain BEM2 (second series), active compounds read low 0.97 | locus YER155C, strain BEM2, active compounds read low 0.972 | locus YER167W, strain BCK2, active compounds read low 0.971 | locus YFR010W, strain ubp6, active compounds read low 1.02 | locus YGL078C, strain dbp3, active compounds read low 1.01 | locus YGL086W, strain mad1, active compounds read low 0.958 | locus YGL167C, strain pmr1, active compounds read low 1.02 | locus YGL173C, strain kem1, active compounds read low 1.02 | locus YGL227W, strain vid30, active compounds read low 1.01 | locus YGL240W, strain doc1, active compounds read low 0.994 | locus YGL248W, strain PDE1, active compounds read low 1.01 | locus YGL253W, strain hxk2, active compounds read low 0.987 | locus YGR078C, strain PAC10, active compounds read low 0.997 and 0.992 | locus YGR135W, strain pre9, active compounds read low 0.941 | locus YGR252W, strain gcn5, active compounds read low 0.935 | locus YHR013C, strain ard1, active compounds read low 1.03 | locus YHR027C, strain rpn1, active compounds read low 1.01 | locus YHR030C, strain SLT2, active compounds read low 0.98 and 0.955 | locus YHR079C, strain IRE1 (second series), active compounds read low 0.959 | locus YHR079C, strain IRE1, active compounds read low 0.895 | locus YHR094C, strain hxt1, active compounds read low 0.965 | locus YHR129C, strain ARP1, active compounds read low 0.978 | locus YHR142W, strain chs7, active compounds read low 0.985 | locus YHR200W, strain rpn10, active compounds read low 0.944 | locus YIL066C, strain RNR3, active compounds read low 0.975 | locus YIL073C, strain SPO22, active compounds read low 0.96 | locus YIL125W, strain kgd1, active compounds read low 0.963 | locus YIR030C, strain dcg1, active compounds read low 0.973 | locus YJL092W, strain hpr5, active compounds read low 1.01 | locus YJL095W, strain BCK1 (second series), active compounds read low 1.01 | locus YJL095W, strain BCK1, active compounds read low 1.01 and 0.977 | locus YJL115W, strain asf1, active compounds read low 1.02 | locus YJL129C, strain trk1, active compounds read low 0.983 | locus YJL134W, strain LCB3, active compounds read low 0.97 | locus YJL154C, strain vps35, active compounds read low 1.02 | locus YJL164C, strain tpk1, active compounds read low 0.986 | locus YJL166W, strain qcr8, active compounds read low 1.01 | locus YJL168C, strain set2, active compounds read low 0.963 | locus YJL187C, strain SWE1 (second series), active compounds read low 0.994 | locus YJR043C, strain POL32, active compounds read low 0.961 | locus YJR066W, strain TOR1, active compounds read low 0.904

From PubChem BioAssay AID1159580 (chemical genetic matrix, 2015)
